Among the data in PubChem BioAssay (Tox21) are Potency values, retold here.

Records with an inconclusive call do not appear. The source made the active and inactive calls. The call rests on the fitted dose curve; in most records, active means well fitted curve in the direction sought with a large enough effect in the repeat runs; inconclusive means weak or mixed curves; inactive means no such curve, though single readings can be large; an effect the other way counts as inactive or inconclusive.

Experiment [1] has as its target Cytochrome P450 2D6 (Homo sapiens) (UniProt P10635). As to the kind of experiment: Cytochrome P450 Family 2 Subfamily D Member 6 (CYP2D6) small molecule antagonists: luciferase reporter qHTS assay (AID 1671196). Further: nearly all actives have a fitted effect of over 50% in size. In short, it runs like this: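 Each well received CYP2D6 with its proluciferin substrate and chemical, sat 10 min, then got NADPH regeneration solution for 1 h at room temperature. Luminescence in RLU served as the activity measure.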
On the technique in general: A reporter such as luciferase makes a cellular process visible.

Experiment [2] has as its target Cytochrome P450 2C19 (Homo sapiens) (UniProt P33261). As to the kind of experiment: Cytochrome P450 Family 2 Subfamily C Member 19 (CYP2C19) small molecule antagonists: luciferase reporter qHTS assay (AID 1671197). Further: nearly all actives have a fitted effect of over 65% in size. In outline:
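P450-Glo CYP2C19 screening system; proluciferin substrate; DMSO compound stocks; 10 min RT preincubation; NADPH regeneration, 1 h at 37C; luciferin detection reagent, 20 min RT; luminescence as RLU.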

Experiment [3] deals with Cytochrome P450 2C9 (Homo sapiens) (UniProt P11712). The experiment can be described thus: Cytochrome P450 Family 2 Subfamily C Member 9 (CYP2C9) small molecule antagonists: luciferase reporter qHTS assay (AID 1671198). Further: nearly all actives have a fitted effect of over 50% in size. In outline:
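P450-Glo proluciferin substrate with CYP2C9 enzyme; 10 min RT preincubation, then NADPH regeneration 1 h at 37C; luciferin detection reagent 20 min RT, luminescence in relative luminescence units.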

In experiment [4] the target is Cytochrome P450 1A2 (Homo sapiens) (UniProt P05177). As to the kind of experiment: Cytochrome P450 Family 1 Subfamily A Member 2 (CYP1A2) small molecule antagonists: luciferase reporter qHTS assay (AID 1671199). Further: nearly all actives have a fitted effect of over 50% in size. In outline: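 Enzymatic CYP1A2 assay, human, luminescent: 10 min compound–enzyme–substrate preincubation, 1 h NADPH-dependent turnover, 20 min detection step, room temperature throughout. Reduced light indicates lower CYP1A2 activity.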

Experiment [5] addresses Voltage-gated inwardly rectifying potassium channel KCNH2 (Homo sapiens) (UniProt Q12809). The experiment can be described thus: Human Ether-a-go-go-Related Gene (hERG) channel small molecule antagonists: fluorescence cell-based qHTS assay (AID 1671200). Further: nearly all actives have a fitted effect of over 50% in size. In short, it runs like this: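 Fluorescence at 540 nm emission (480 nm excitation) was recorded kinetically for 2 min at 1-second intervals once the thallium-containing stimulus reached cells previously loaded with FluxOR II dye.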

In experiment [6] the target is Cytochrome P450 3A4 (Homo sapiens) (UniProt P08684). The experiment can be described thus: Cytochrome P450 Family 3 Subfamily A Member 4 (CYP3A4) small molecule antagonists: luciferase reporter qHTS assay (AID 1671201). Further: nearly all actives have a fitted effect of over 50% in size. In outline:
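qHTS, 1536-well. CYP3A4 + proluciferin substrate, cpd 10 min RT → NADPH regen 1 h RT → detection reagent 20 min → luminescence (RLU). Ketoconazole positive control.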
Potency means the concentration at half of the fitted maximal effect.

Cytochrome P450 1A2 (Homo sapiens), sequence (P05177 whole entry, looked up): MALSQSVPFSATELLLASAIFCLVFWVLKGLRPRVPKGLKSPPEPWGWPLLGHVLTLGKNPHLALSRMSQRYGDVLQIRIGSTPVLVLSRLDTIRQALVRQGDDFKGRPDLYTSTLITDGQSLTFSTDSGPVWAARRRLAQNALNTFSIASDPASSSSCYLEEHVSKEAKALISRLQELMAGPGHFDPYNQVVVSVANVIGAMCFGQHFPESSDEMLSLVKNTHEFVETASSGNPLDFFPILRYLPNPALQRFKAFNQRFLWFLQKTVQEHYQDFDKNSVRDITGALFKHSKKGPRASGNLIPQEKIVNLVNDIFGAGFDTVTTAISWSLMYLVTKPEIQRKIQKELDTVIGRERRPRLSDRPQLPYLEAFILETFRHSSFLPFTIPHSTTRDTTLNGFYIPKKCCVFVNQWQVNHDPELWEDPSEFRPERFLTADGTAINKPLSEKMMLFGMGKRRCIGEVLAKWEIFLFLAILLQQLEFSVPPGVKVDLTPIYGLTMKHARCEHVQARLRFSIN
Voltage-gated inwardly rectifying potassium channel KCNH2 (Homo sapiens), sequence (Q12809 whole entry, looked up): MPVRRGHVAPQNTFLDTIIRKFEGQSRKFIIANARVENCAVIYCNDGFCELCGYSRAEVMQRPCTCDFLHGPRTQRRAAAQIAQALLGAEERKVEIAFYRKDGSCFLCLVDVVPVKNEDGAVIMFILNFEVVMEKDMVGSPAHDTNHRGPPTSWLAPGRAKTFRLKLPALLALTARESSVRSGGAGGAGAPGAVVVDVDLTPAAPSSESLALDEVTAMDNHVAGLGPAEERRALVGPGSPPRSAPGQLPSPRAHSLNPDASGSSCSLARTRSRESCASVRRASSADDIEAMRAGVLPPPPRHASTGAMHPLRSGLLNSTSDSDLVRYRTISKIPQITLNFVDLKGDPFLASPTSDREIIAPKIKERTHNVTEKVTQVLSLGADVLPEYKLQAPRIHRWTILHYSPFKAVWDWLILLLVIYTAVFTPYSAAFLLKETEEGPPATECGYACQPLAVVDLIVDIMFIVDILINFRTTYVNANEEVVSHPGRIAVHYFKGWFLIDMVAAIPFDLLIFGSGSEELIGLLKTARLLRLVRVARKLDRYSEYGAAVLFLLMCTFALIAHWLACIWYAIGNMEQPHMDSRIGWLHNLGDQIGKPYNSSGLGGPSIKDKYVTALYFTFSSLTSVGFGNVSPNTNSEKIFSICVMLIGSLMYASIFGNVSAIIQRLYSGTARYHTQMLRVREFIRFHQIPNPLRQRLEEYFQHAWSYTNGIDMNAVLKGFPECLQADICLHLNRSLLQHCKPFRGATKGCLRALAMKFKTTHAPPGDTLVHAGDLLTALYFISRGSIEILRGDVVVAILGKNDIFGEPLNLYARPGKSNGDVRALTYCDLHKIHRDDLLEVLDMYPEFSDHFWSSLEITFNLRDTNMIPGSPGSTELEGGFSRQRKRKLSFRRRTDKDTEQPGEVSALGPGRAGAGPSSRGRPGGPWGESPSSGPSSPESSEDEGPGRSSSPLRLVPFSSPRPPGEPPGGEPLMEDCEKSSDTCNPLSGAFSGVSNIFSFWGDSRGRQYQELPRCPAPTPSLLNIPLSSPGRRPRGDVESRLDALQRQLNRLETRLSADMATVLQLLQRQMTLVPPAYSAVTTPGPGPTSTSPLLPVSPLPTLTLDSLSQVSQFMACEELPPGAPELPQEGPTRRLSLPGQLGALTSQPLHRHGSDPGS
Cytochrome P450 2D6 (Homo sapiens), sequence (P10635 whole entry, looked up): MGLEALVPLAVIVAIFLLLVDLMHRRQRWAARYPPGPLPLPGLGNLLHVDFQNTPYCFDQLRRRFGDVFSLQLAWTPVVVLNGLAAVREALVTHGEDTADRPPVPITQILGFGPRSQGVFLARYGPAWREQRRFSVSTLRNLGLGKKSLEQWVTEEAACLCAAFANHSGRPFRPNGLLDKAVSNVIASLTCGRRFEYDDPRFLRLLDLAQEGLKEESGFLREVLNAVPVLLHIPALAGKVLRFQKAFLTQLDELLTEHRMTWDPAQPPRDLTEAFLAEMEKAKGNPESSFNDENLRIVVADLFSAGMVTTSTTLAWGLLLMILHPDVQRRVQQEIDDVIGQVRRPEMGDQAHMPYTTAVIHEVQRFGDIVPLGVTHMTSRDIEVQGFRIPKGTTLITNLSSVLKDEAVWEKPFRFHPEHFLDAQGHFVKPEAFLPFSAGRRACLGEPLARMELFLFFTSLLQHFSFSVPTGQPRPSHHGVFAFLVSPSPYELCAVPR
Cytochrome P450 3A4 (Homo sapiens), sequence (P08684 whole entry, looked up): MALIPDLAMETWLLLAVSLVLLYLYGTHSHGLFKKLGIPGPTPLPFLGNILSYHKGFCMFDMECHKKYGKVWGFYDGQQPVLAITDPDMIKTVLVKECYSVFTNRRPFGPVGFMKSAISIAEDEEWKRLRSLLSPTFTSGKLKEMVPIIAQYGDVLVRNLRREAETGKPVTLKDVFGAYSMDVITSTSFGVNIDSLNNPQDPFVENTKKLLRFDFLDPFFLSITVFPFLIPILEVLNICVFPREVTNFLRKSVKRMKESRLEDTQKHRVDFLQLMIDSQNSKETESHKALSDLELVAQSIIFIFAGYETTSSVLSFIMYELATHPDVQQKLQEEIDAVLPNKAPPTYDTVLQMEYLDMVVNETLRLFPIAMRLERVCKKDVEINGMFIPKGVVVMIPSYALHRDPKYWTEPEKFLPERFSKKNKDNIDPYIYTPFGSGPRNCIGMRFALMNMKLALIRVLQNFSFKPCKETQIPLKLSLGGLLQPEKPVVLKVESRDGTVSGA
Cytochrome P450 2C19 (Homo sapiens), sequence (P33261 whole entry, looked up): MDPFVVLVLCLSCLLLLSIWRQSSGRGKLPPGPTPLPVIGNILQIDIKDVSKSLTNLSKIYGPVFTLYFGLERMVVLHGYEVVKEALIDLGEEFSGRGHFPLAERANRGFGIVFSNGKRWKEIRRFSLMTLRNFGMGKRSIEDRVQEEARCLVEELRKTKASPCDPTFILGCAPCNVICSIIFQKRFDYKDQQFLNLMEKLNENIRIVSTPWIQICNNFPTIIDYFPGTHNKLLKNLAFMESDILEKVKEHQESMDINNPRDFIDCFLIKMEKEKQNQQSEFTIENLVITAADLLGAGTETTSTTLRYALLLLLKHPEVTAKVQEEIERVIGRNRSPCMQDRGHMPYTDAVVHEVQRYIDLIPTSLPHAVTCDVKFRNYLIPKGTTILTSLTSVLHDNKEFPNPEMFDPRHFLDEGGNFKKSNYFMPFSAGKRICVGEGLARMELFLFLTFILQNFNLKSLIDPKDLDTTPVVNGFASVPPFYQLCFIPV
Cytochrome P450 2C9 (Homo sapiens), sequence (P11712 whole entry, looked up): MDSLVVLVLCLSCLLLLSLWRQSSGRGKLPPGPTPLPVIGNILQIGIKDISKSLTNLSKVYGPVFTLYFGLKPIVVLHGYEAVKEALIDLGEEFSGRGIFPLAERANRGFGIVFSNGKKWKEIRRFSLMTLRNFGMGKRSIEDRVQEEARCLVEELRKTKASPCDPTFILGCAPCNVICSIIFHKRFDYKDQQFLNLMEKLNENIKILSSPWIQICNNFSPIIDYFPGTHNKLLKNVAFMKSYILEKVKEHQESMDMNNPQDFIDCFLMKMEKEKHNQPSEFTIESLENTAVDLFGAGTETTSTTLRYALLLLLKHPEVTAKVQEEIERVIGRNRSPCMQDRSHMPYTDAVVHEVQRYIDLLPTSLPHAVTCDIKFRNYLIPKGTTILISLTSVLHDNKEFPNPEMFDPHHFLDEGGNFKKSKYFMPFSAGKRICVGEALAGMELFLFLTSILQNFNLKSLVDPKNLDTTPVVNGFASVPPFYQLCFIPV

With `O=C(Cl)c1cc(Cl)cc(Cl)c1`, the Potency entry in experiment [1], in experiment [2], in experiment [3], in experiment [4], in experiment [5] and in experiment [6] was “inactive” in each case.

Regarding `NC(=O)c1cc[n+](CC2=C(C(=O)[O-])N3C(=O)[C@@H](NC(=O)Cc4cccs4)[C@H]3SC2)cc1`, the Potency result in experiment [1], in experiment [2], in experiment [3], in experiment [4], in experiment [5] and in experiment [6] was “inactive” each time.

`CC/C=C/CCO`: the Potency entry in experiment [1], in experiment [2], in experiment [3], in experiment [5] and in experiment [6] was “inactive” in each case. Besides, in experiment [4], the Potency was 36.2 µM (active).

For the compound `C=CC(=O)OCCCCCCCCCC`, the Potency result in experiment [1], in experiment [2], in experiment [3], in experiment [4] and in experiment [5] was “inactive” throughout.

As for `CC(C)(C)c1ccc(CCC=O)cc1`, in experiment [1], the Potency result is “inactive”.

For the compound `CCCN(C1CCN(C(=O)C2CCNCC2)CC1)[C@@H]1CCc2ccc(OC)cc2C1`, in experiment [1], the Potency is 10 µM (active). The Potency result in experiment [2], in experiment [3] and in experiment [4] was “inactive” in each case.

In the case of `COc1ccnc2c1CCCCC2S(=O)c1nc2ccccc2[nH]1` (centres undefined), the Potency in experiment [1] is 0.436 µM (active); in experiment [2] it was 8.71 µM (active); in experiment [3], 12.3 µM (active); in experiment [4] it was 13.8 µM (active). For the same compound, in experiment [5], the Potency result was “inactive”.

Take `N#C[C@@H]1CC(F)(F)CN1C(=O)CNC1CC2CCC(C1)N2c1ncccn1` (some centres undefined): the results for the Potency in experiment [1], in experiment [2] and in experiment [3] were 12.6 µM (active), 71 µM (active) and 35.6 µM (active), respectively. Moreover, the Potency entry in experiment [4] and in experiment [5] was “inactive” throughout.

Consider `CC1=C(C)C(=O)C(CCCCC#CCCCC#CCO)=C(C)C1=O`, for which the Potency in experiment [1] was 15.5 µM (active); in experiment [2], 11 µM (active); in experiment [3], 6.92 µM (active).

As to `CCCCOC(=O)CC#N`, the Potency was 5.27 µM (active) in experiment [1], 7.44 µM (active) in experiment [2], 7.44 µM (active) in experiment [3] and 7.44 µM (active) in experiment [4]. For the same compound, the Potency entry in experiment [5] was “inactive”.

`O=C(C1CCCCC1)N1CC(=O)N2CCCc3ccccc3C2C1` (centres undefined): the Potency entry in experiment [1], in experiment [4] and in experiment [5] was “inactive” in each case. Also, the results for the Potency in experiment [2] and in experiment [3] were 4.9 µM (active) and 13.8 µM (active), respectively.

For `CCCC1CCCC(=O)O1` (centres undefined), the Potency result in experiment [1], in experiment [2], in experiment [4] and in experiment [5] was “inactive” throughout. Also, the Potency in experiment [3] and in experiment [6] was 39.9 µM (active) in each case.

For `CC(O)CN` (centres undefined), the Potency entry in experiment [1], in experiment [2], in experiment [3], in experiment [4] and in experiment [5] was “inactive” each time.

On to `CCCCOc1ccc(N)cc1`, for which the Potency is 39.9 µM (active) in experiment [1], 28.3 µM (active) in experiment [2], 39.9 µM (active) in experiment [3] and 11.2 µM (active) in experiment [4]. The Potency entry in experiment [5] is “inactive”.

For `Cc1ccc2ccccc2c1[N+](=O)[O-]`, the Potency entry in experiment [1], in experiment [3] and in experiment [5] was “inactive” in each case. The Potency is 79.6 µM (active) in experiment [2] and 2.52 µM (active) in experiment [4].

As for `CO[C@@H]1[C@@H](O[C@@H]2O[C@H](C)[C@@H](O[C@H]3C[C@@](C)(O)[C@@H](O)[C@H](C)O3)[C@H](N(C)C)[C@H]2O)[C@@H](CC=O)C[C@@H](C)[C@@H](O[C@@H]2CC[C@H](N(C)C)[C@@H](C)O2)/C=C/C=C/C[C@@H](C)OC(=O)C[C@H]1OC(C)=O`, the Potency result in experiment [1], in experiment [2], in experiment [3], in experiment [4] and in experiment [5] was “inactive” throughout.

In the case of `CC(CC(C#N)(c1ccccc1)C(C)C)N(C)C` (centres undefined), in experiment [1], the Potency is 15.5 µM (active). Also, the Potency entry in experiment [2], in experiment [3], in experiment [4] and in experiment [5] was “inactive” each time.

For the compound `C=CCCC`, the Potency result in experiment [1], in experiment [2], in experiment [3], in experiment [4], in experiment [5] and in experiment [6] was “inactive” in each case.

Consider `CCCOC(C)=O`, for which the Potency entry in experiment [1], in experiment [2], in experiment [3], in experiment [4], in experiment [5] and in experiment [6] was “inactive” throughout.

As to `COc1cc(CNC(=O)CCCC/C=C/C(C)C)ccc1O`, the Potency in experiment [1] was 38.9 µM (active); in experiment [2] it was 9.77 µM (active); in experiment [3], 9.77 µM (active); in experiment [4], 30.9 µM (active); in experiment [6] it was 12.3 µM (active). Further, the Potency result in experiment [5] was “inactive”.

On to `CCC(CC)C(=O)O`, for which the Potency entry in experiment [1], in experiment [2], in experiment [3], in experiment [4] and in experiment [5] was “inactive” throughout.

As for `O=C(NC1CCN(CCc2c[nH]c3ccccc23)CC1)c1ccccc1`, the Potency is 1.95 µM (active) in experiment [1] and 4.77 µM (active) in experiment [5]. In addition, the Potency result in experiment [2], in experiment [3] and in experiment [4] was “inactive” in each case.

As for `CCOc1ccccc1O`, the Potency result in experiment [1], in experiment [2], in experiment [3], in experiment [4], in experiment [5] and in experiment [6] was “inactive” each time.

With `CC(CCl)OC(C)CCl` (centres undefined), the Potency entry in experiment [1], in experiment [2], in experiment [3], in experiment [4] and in experiment [5] was “inactive” throughout.

Take `CCOc1ccc2c(c1)C(C)CC(C)(C)N2` (centres undefined): the Potency is 11.2 µM (active) in experiment [1]; 1.26 µM (active) in experiment [2]; 14.2 µM (active) in experiment [3]; 35.6 µM (active) in experiment [4]; 7.96 µM (active) in experiment [6]. For the same compound, the Potency entry in experiment [5] was “inactive”.

For `CCN(CC)CC(=O)OCC(=O)[C@@]1(O)CC[C@H]2[C@@H]3CCC4=CC(=O)CC[C@]4(C)[C@H]3[C@@H](O)C[C@@]21C`, the Potency result in experiment [1], in experiment [2], in experiment [3], in experiment [4] and in experiment [5] was “inactive” throughout.

Regarding `C/C(=C(\CCO)SS/C(CCO)=C(\C)N(C=O)Cc1cnc(C)nc1N)N(C=O)Cc1cnc(C)nc1N`, the Potency entry in experiment [1], in experiment [2], in experiment [3], in experiment [4] and in experiment [5] was “inactive” throughout.

As for `N#CCCCC(C#N)CCC#N` (centres undefined), the Potency result in experiment [1], in experiment [2], in experiment [4], in experiment [5] and in experiment [6] was “inactive” each time. For the same compound, in experiment [3], the Potency was 39.9 µM (active).

`Cc1ccc(NC(=O)c2ccc(CN3CCN(C)CC3)cc2)cc1Nc1nccc(-c2cccnc2)n1`: the Potency result in experiment [1], in experiment [2], in experiment [3] and in experiment [4] was “inactive” in each case.

As for `CCCC(=O)OCc1ccccc1`, the Potency result in experiment [1], in experiment [2], in experiment [3], in experiment [4], in experiment [5] and in experiment [6] was “inactive” throughout.

In the case of `CO[C@@H]1COCC[C@@H]1N[C@@H]1CC[C@@](C(=O)N2CCc3ncc(C(F)(F)F)cc3C2)(C(C)C)C1`, in experiment [1], the Potency was 35.4 µM (active). For the same compound, the Potency result in experiment [2], in experiment [3], in experiment [4] and in experiment [5] was “inactive” in each case.

With `c1ccc(CCNc2nc(-c3ccccc3)cs2)cc1`, the Potency in experiment [1] is 17.4 µM (active); in experiment [2], 2.75 µM (active); in experiment [3] it was 6.92 µM (active); in experiment [4] it was 2.29 µM (active). Moreover, the Potency entry in experiment [5] was “inactive”.

Consider `CC(=O)c1ccc(Cl)c(Cl)c1Cl`, for which the Potency result in experiment [1], in experiment [3], in experiment [5] and in experiment [6] was “inactive” in each case. In addition, the figures for the Potency in experiment [2] and in experiment [4] were 70.9 µM (active) and 11.2 µM (active), respectively.

For the compound `COc1ccc(/C=C/S(=O)(=O)NC(=O)c2ccc(C)cc2Cl)cc1`, the Potency entry in experiment [1], in experiment [2], in experiment [4] and in experiment [5] was “inactive” throughout. Moreover, the Potency in experiment [3] was 17.8 µM (active).
